{"source": "PubChem BioAssay AID686978", "about": "(National Center for Advancing Translational Sciences (NCATS), 2013)", "note": "Out of some 420,000 compounds screened, about 64,000 (15%) were called active. Inconclusive results (about 27%) are left out. A selection follows. Values without a mark were called inactive. Calls come from the whole dose curve; as a rule, active = well fitted inhibition curve with a large enough effect; inconclusive = small, poorly fitted or top-dose-only effect; inactive = flat fitted curve, though single readings scatter. % is set by controls: 0 for no effect and ±100 for the full control effect; potency is the fitted concentration of half-maximal effect."}
{"assay": "qHTS for Inhibitors of human tyrosyl-DNA phosphodiesterase 1 (TDP1): qHTS in cells in absence of CPT; note: nearly all actives have a fitted effect of over 55% in size", "conditions": "DT40 Tdp1-/- hTDP1 cells, no CPT, ATP luminescence, 48 h; activity change, negative = growth inhibition: at 46.2 µM (top of the series)", "procedure,_shortened": "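Growth of hTDP1-complemented DT40 Tdp1-knockout cells is measured by ATP luminescence after at least 48 hr compound exposure at 37 °C, with DMSO substituting for the 20 nM CPT used in the parallel screen.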"}
{"compound": "CCC(C(=O)OCCN(CC)CC)c1ccccc1", "note": "(centres undefined)", "activity change, negative = growth inhibition": "-14.4%"}
{"compound": "O=C(Cc1cccs1)Nc1nnc(SCc2ccc(F)cc2)s1", "activity change, negative = growth inhibition": "-8.66%"}
{"compound": "O=C(Nc1nnc(-c2ccc(Cl)cc2)o1)c1ccccc1Br", "Potency": "18.4 µM (active)"}
{"compound": "CC1(C)Cc2c(sc3nc4n(c(=N)c23)CCCCC4)CO1", "activity change, negative = growth inhibition": "-24.4%"}
{"compound": "COc1cccc(/C=C/C(=O)Nc2ccc3c(c2)OCCO3)c1", "activity change, negative = growth inhibition": "-13.1%"}
{"compound": "COc1ccc(OC)c(NC(=O)/C=C/c2ccc(C)o2)c1", "activity change, negative = growth inhibition": "-22.9%"}
{"compound": "O=C(Nc1ccc(F)cc1)Nc1nnc([C@H]2C[C@H](O)[C@@H](CO)O2)s1", "activity change, negative = growth inhibition": "-21.8%"}
{"compound": "O=C(NCc1ccc(F)cc1)C(c1ccccc1)N(C(=O)c1csnn1)C1CC1", "note": "(centres undefined)", "activity change, negative = growth inhibition": "-5.76%"}
{"compound": "N#Cc1ccccc1NC(=O)c1ccc2c(c1)OCO2", "activity change, negative = growth inhibition": "-7.95%"}
{"compound": "COc1cccc(N(C(=O)CNC(=O)c2ccco2)C(C(=O)NC2CCCCC2)c2cccnc2)c1", "note": "(centres undefined)", "activity change, negative = growth inhibition": "-7.84%"}
{"compound": "COCOc1cccc(CN2CCC(C)(Oc3ccc(SC)cc3)C2)c1", "note": "(centres undefined)", "Potency": "10.3 µM (active)"}
{"compound": "Nc1nc(SCCOc2ccccc2)n[nH]1", "activity change, negative = growth inhibition": "-7.09%"}
{"compound": "COc1ccc(Cl)cc1NC(=O)CSc1nc2ccccc2c2nc(-c3ccccc3)nn12", "activity change, negative = growth inhibition": "-6.83%"}
{"compound": "COc1ccc(NC(=O)CCCC2CCCCC2)c(OC)c1", "activity change, negative = growth inhibition": "-16.4%"}
{"compound": "COc1ccc(-c2cc(C(=O)Nc3sc4c(c3C(N)=O)CCCC4)no2)cc1", "activity change, negative = growth inhibition": "-1.26%"}
{"compound": "CC(=O)Nc1ccc(N2C(=O)CC(Sc3nccc(C)n3)C2=O)cc1", "note": "(centres undefined)", "activity change, negative = growth inhibition": "-28.4%"}
{"compound": "COC(=O)Cn1cc(/C=C/[N+](=O)[O-])c2ccccc21", "Potency": "14.6 µM (active)"}
{"compound": "COC(=O)CC1=NN(c2nc(C)cc(C)n2)C(=O)C1", "activity change, negative = growth inhibition": "1.84%"}
{"compound": "Cc1ccc(CCN2CC(C(=O)NCCc3ccccc3)CC2=O)cc1", "note": "(centres undefined)", "activity change, negative = growth inhibition": "-19.1%"}
{"compound": "COc1ccc(CC(=O)Nc2nc(-c3ccc(F)c(F)c3)cs2)cc1OC", "Potency": "6.51 µM (active)"}
{"compound": "COC(=O)CCSc1nccn1Cc1ccccc1", "activity change, negative = growth inhibition": "3.41%"}
{"compound": "C[C@@H]1CN([C@@H](C)CO)S(=O)(=O)c2ccc(C#Cc3cccc(F)c3)cc2O[C@H]1CN(C)S(=O)(=O)c1cn(C)cn1", "Potency": "23.1 µM (active)"}
{"compound": "CCC(=O)N1CCc2cc(Br)cc(S(=O)(=O)CCC(=O)NCc3ccccc3OC)c21", "activity change, negative = growth inhibition": "-6.88%"}
{"compound": "CCc1cc2c(cc3c(=O)n(CC(=O)N4CCN(c5cc(Cl)ccc5C)CC4)nc(CC)n32)s1", "activity change, negative = growth inhibition": "-27.1%"}
{"compound": "COC(=O)Cc1c(C)c2ccc(OCC(=O)NCc3ccc4c(c3)OCO4)cc2oc1=O", "activity change, negative = growth inhibition": "-22.1%"}
{"compound": "O=C(NCc1ccccc1)C1CCCN(c2nc3ccsc3c(=O)s2)C1", "note": "(centres undefined)", "activity change, negative = growth inhibition": "-22.8%"}
{"compound": "Cc1ccc(NC(=O)COC(=O)CNC(=O)c2ccc(Cl)cc2Cl)cc1S(=O)(=O)N1CCOCC1", "activity change, negative = growth inhibition": "1.87%"}
{"compound": "COc1ccc(NC(=O)CN2C(=O)CSC2=O)cc1", "activity change, negative = growth inhibition": "1.73%"}
{"compound": "Cc1nn(C)c(C)c1CN(C(=O)CCc1nnc(Cc2c[nH]c3ccccc23)o1)C(C)C", "Potency": "16.4 µM (active)"}
{"compound": "C/C=C1\\C2C=C(C)CC1(N)c1ccc(=O)[nH]c1C2", "note": "(centres undefined)", "activity change, negative = growth inhibition": "-12.4% [at 92.5 µM]"}
{"compound": "COc1ccc(NC(=O)CN2C(=O)C(c3ccccc3)=NC23CCCCCC3)cc1OC", "Potency": "18.4 µM (active)"}
{"compound": "CC(NC(=O)CN1CCN(Cc2ccc(Cl)cc2)C1=O)c1ccc2c(c1)OCCO2", "note": "(centres undefined)", "activity change, negative = growth inhibition": "-27.4%"}
{"compound": "CCNC(=O)C1(C)CCCN1C(=O)c1ccc(N(C)C)cc1", "note": "(centres undefined)", "activity change, negative = growth inhibition": "-3.34%"}
{"compound": "O=C1CC(N2CCN(c3ccc(F)cc3)CC2)C(=O)N1c1ccccc1", "note": "(centres undefined)", "activity change, negative = growth inhibition": "-10.2%"}
{"compound": "CCCCN1C(N)=NC[C@@H]1CC1CCCCC1", "Potency": "16.4 µM (active)"}
{"compound": "O=C(CNC(=O)[C@@H]1Cc2ccccc2CN1)NC1CCCCC1", "activity change, negative = growth inhibition": "-17.6%"}
{"compound": "COc1ccc(/C=C/C(=O)Nc2cccnc2)cc1OC", "activity change, negative = growth inhibition": "-26.5%"}
{"compound": "COc1ccc(N2C(=O)CC(N3CCC(C(N)=O)CC3)C2=O)cc1", "note": "(centres undefined)", "activity change, negative = growth inhibition": "-2.52%"}
{"compound": "CCc1nnc(NS(=O)(=O)c2ccc(NC(=O)c3cccc(OC(F)(F)C(F)F)c3)cc2)s1", "activity change, negative = growth inhibition": "-8.34%"}
{"compound": "COc1ccc(-c2nc3cnc(N(C)C)nc3n(Cc3cccs3)c2=O)cc1", "activity change, negative = growth inhibition": "31.8%"}
{"compound": "Cc1cccc(C)c1N1C(=O)CN(Cc2ccccc2)C1=S", "activity change, negative = growth inhibition": "-1.87%"}
{"compound": "CCN(CCCNC(=O)CCn1c(=O)[nH]c2ccsc2c1=O)c1ccccc1", "activity change, negative = growth inhibition": "-5.18%"}
{"compound": "COc1ccc(N(Cc2ccccc2)S(=O)(=O)c2cccc(C(=O)O)c2)cc1", "activity change, negative = growth inhibition": "2.71%"}
{"compound": "COc1ccc(NC(=O)/C(C#N)=C\\c2cc(OC)c(OCc3ccc(C(=O)O)cc3)cc2Br)cc1", "activity change, negative = growth inhibition": "-25.7%"}
{"compound": "CN(Cc1ccccc1)C(=O)CCc1ccccc1", "activity change, negative = growth inhibition": "-27.6%"}
{"compound": "CCc1nc2ccc(C(=O)Nc3ccc(OC)c(OC)c3)cn2c1N(C)C(=O)c1cccc(OC)c1", "activity change, negative = growth inhibition": "-12.6%"}
{"compound": "CCOC(=O)C1CCN(C(c2ccc(F)cc2)c2sc3nc(-c4ccco4)nn3c2O)CC1", "note": "(centres undefined)", "activity change, negative = growth inhibition": "-15.8%"}
{"compound": "Cc1ccc(N2CCN(C3=NC(=O)/C(=C\\c4cccs4)S3)CC2)cc1", "activity change, negative = growth inhibition": "-22.3%"}
{"compound": "CCCCC(=O)N(C)c1c(CC)nc2c(OCc3ccc(Cl)cc3Cl)cccn12", "Potency": "9.2 µM (active)"}
{"compound": "N#CCCN(C(=O)COC(=O)c1ccc2c(c1)OCCO2)c1ccccc1", "activity change, negative = growth inhibition": "-5.69%"}
{"compound": "Cc1ccc(C)c(NC(=O)C2CC(=O)N(C(C)C)C2)c1", "note": "(centres undefined)", "activity change, negative = growth inhibition": "-3.74%"}
{"compound": "CCc1ccc2ncc3c(-c4ccc(C)cc4)nn(CC(=O)NCc4ccccc4)c3c2c1", "activity change, negative = growth inhibition": "-13.3%"}
{"compound": "Cc1cccc2cc(CN(Cc3nnnn3Cc3ccccc3)C3CCCC3)c(=O)[nH]c12", "Potency": "12.6 µM (active)"}
{"compound": "CCOc1ncccc1C(=O)NNC(=O)c1cccc(S(=O)(=O)Nc2ccccc2OC)c1", "activity change, negative = growth inhibition": "-18.9%"}
